Screening results as filed in PubChem BioAssay.
LDHA inh – inhibitors of human lactate dehydrogenase A; P00338; purified LDHA, NADH/diaphorase-resazurin fluorescence; stronger effect = lower value; activity change, % (values are at about 110 or 230 µM); 480,000 compounds, 0.15% hits; AID 1347041; in the data active = activity change below about -30%; inconclusive = mostly about -25% to -30%;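 also: plate controls were DMSO wells for no effect and wells without enzyme for full effect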
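Resorufin fluorescence (ex540/em590), read at 0 and 20 min after diaphorase/resazurin addition, reports the NADH left after a 5 min room-temperature reaction of 2 nM human LDH5 with 0.06 mM NADH and 0.2 mM pyruvate.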
aSyn rescue – alpha-synuclein toxicity inhibition in yeast; Yeast expressing alpha-synuclein, growth rescue, BacTiter-Glo, 24 h; 370,000 compounds, 0.14% hits; Potency, µM (top dose mostly 46.1 µM), for the others: at the top dose growth rescue (activation), usual class: activators; also: potency is read from the fitted curve at half-maximal effect; % of control where 0% means no effect; nearly all actives have a fitted effect of over 65% in size
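Readout is rescue of growth in alpha-synuclein-expressing yeast, so inhibitors of toxicity appear as activators. Growth after 24 hr at 30 deg C in galactose medium is quantified by luminescence.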
TDP-43 yeast inh – inhibitors of TDP-43 toxicity in yeast | TDP-43 expressing yeast growth rescue, BacTiter-Glo, 24 h | Potency, µM (top dose mostly 46.1 µM), inactives show at the top dose growth rescue (activation), most hits filed as activators | 410,000 compounds, 1.8% hits | AID 652104; also: potency is read from the fitted curve at half-maximal effect; % of control where 0% means no effect; nearly all actives have a fitted effect of over 50% in size
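Yeast cells expressing TDP-43 under galactose induction are exposed to compounds for 24 hr at 30 deg C. BacTiter-Glo luminescence measures growth, so protective compounds score as activators.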
PTHR1 ag – agonists of human PTHR1 parathyroid hormone receptor | Q03431 | Potency, µM (titrated, usually from 115 µM), for the others: at the top dose activation, actives largely listed as activators | 410,000 compounds, 0.075% hits | HEK293 GP2 PTHR1 cells, GloSensor cAMP luminescence, 1 h | AID 743266; also: potency is read from the fitted curve at half-maximal effect; nearly all actives have a fitted effect of over 55% in size
Target sequence (Q03431 whole entry, looked up): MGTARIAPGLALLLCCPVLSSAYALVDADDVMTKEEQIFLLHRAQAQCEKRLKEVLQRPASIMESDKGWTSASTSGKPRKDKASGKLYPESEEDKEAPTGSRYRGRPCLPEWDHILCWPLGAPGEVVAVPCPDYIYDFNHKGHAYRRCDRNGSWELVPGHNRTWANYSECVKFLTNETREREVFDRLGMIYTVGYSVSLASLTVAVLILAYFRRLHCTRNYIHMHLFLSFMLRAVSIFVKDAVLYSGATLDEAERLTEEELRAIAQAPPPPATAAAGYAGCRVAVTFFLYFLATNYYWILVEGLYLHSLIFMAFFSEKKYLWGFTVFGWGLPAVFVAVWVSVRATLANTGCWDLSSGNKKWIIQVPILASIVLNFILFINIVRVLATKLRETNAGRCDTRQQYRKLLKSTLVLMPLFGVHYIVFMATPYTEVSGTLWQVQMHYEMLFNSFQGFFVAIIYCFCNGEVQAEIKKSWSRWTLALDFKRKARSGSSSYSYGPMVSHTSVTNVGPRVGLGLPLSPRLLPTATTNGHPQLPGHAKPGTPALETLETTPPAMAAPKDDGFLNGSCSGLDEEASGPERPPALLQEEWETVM
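HEK-293-derived GP2 cells expressing PTHR1 and a GloSensor cAMP reporter, 3,000/well, plated overnight, given luciferin plus IBMX (each 0.5 mM as added) for 1 h at 37 °C, then compound for 1 h at 37 °C. Luminescence was read after 15 min at room temperature.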
FUS yeast rescue – FUS proteinopathy suppression in yeast. S. cerevisiae FUS-expressing, growth rescue, OD600, 24 h. Potency, µM (series often up to 76.6 µM), usual class: activators. 390,000 compounds, 0.24% hits. AID 1347120;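 also: potency is read from the fitted curve at half-maximal effect; plate controls were DMSO vehicle for no effect and reference control for full effect; nearly all actives have a fitted effect of over 55% in size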
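Cultures pregrown in 2.5% raffinose medium are shifted to minimal medium containing 2% galactose to express toxic FUS. Compounds are tested at several concentrations. After 24hr at 30C, growth is quantified at 600 nm absorbance.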
Abeta yeast res – restores growth of yeast expressing A-beta42 peptide. Potency, µM (doses to about 46.1 µM), actives largely listed as activators. yeast expressing A-beta42, growth rescue, OD600, 48 h; response scale: 0% DMSO, 100% iron-clioquinol control. 410,000 compounds, 0.063% hits. AID 1347071; also: potency is read from the fitted curve at half-maximal effect; nearly all actives have a fitted effect of over 55% in size
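Yeast growth medium received pinned compounds, then yeast cells expressing toxic A-beta were added; plates incubated at 30 C for 48 hr. Growth read as absorbance at 600 nm, normalized to DMSO and equimolar FeCl3 plus clioquinol controls.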
* marks the source's active call; other numbers are inactive results; i = inactive; u = inconclusive; x = no result shown; [ ] = remark or other dose. Hits are enriched below; roughly 1.9% of the tested compounds scored in any of these assays. Unless noted, calls follow the shape of the dose curve; as a rule, active = well fitted curve in the direction sought with a large enough effect; inconclusive = small, poorly fitted or top-dose-only effect, or another doubt; inactive = no such curve, though single readings can be large; an effect the other way counts as inactive or inconclusive.

SMILES | LDHA inh | aSyn rescue | TDP-43 yeast inh | PTHR1 ag | FUS yeast rescue | Abeta yeast res
Cc1ccccc1OCc1nc2ccccc2n1C | -2 | -16% | 18µM* | -23% | i | i
CCn1c2ccccc2c2cc(Nc3cc(C)nc4ncnn34)ccc21 | -12 | 9% | 16µM* | -15% | i | i
Cc1ccc(S(=O)(=O)N2CCN(c3ccc(NCc4ccccc4)nn3)CC2)cc1C | -3 | x | x | x | x | x
COc1ccc(Nc2nc(N)c(C(=O)c3cc(C)ccc3C)s2)cc1Cl | 7 | x | x | x | x | x
Cc1ccc(-n2ncc3c(NC4CCCC4)ncnc32)cc1 | -10 | x | 1.3µM* | -29% | i | i
CCOC(=O)c1cc(OC(=O)c2ccc(OC)cc2)n(-c2ccccc2)n1 | -1 | -25% | 18µM* | i | i | i
O=[N+]([O-])c1cccc2nc(/C=C/c3ccccc3OC(F)F)ccc12 | 6 | x | x | x | x | x
Cc1ccc(-c2csc(NC(=O)C3=COCCO3)n2)cc1 | -3 | 0% | u | -36% | i | i
Oc1ccccc1N1CCN(c2ncnc3scc(-c4ccccc4)c23)CC1 | 1 | 26% | 18µM* | -12% | u | i
Cc1ccc(C(=O)NCC(O)c2ccc(F)cc2F)cn1 (stereo not given) | -13 | x | x | x | x | x
COc1ccccc1N1CCN(C(=O)c2oc3ccccc3c2N)CC1 | -8 | x | 13µM* | -23% | i | i
Cc1ccc(CONS(=O)(=O)c2cc(C)ccc2C)cc1 | -1 | -57% | 32µM* | i | i | i
Cc1cccc(N2CCN(C(=O)C3CCN(S(=O)(=O)c4cccc5cccnc45)CC3)CC2C)c1 (stereo not given) | -8 | 7% | 11% | -25% | 22µM* | i
CCC1CCCCN1C(=O)Cn1c(-c2ccccc2)nc(C)cc1=O (stereo not given) | -33* | x | x | x | x | x
O=C(C1COc2ccccc2O1)N1CCN(S(=O)(=O)c2cc(F)ccc2F)CC1 (stereo not given) | -19 | -2%[1.84 µM] | 28µM* | -19% | i | i
CCCc1ccc(C(C)NC(=S)NC2CCCCC2)cc1 (stereo not given) | 1 | -15% | 11% | -28% | i | 11µM*
Cc1ccc(Cc2c(-c3ccc(C)cc3)nc3ccc(Cl)cn23)cc1 | 0 | 0% | 25µM* | i | i | i
CCCC(=O)N1CCN(c2nc(CC(C)C)c3c(c2C#N)CCC3)CC1 | -4 | 1% | 11µM* | i | u | i
Cc1cccc(N2CCN(C(=O)c3ccccc3NC(=O)Cn3c(C)cc(C)c(C#N)c3=O)CC2)c1C | -3 | x | x | x | x | x
CCOc1ccccc1NC(=O)c1cc2c(s1)-c1ccc(Cl)cc1S(=O)(=O)C2 | 2 | x | x | x | x | x
COc1ccc(-c2cc(NC(=O)c3ccco3)n(C3CCS(=O)(=O)C3)n2)cc1 (stereo not given) | -2 | x | x | x | x | x
COC(=O)c1ccc(OCC2c3cc(OC)c(OC)cc3CCN2C(=O)c2cccc(C)c2)cc1 (stereo not given) | -4 | 22% | 25µM* | -58% | u | i
Cc1cc(-n2c(C)cc(C(=S)N3CCOCC3)c2C)ccc1Br | -3 | -2% | 20µM* | -25% | x | i
CCOc1ccc(OCCCCNC(C)(C)C)cc1 | -16 | -13% | -2% | -10% | i | i
Fc1ccc(Cn2c(-c3cccc(Br)c3)nc3ccccc32)cc1 | 2 | x | 22µM* | -56% | i | i
SMILES | LDHA inh | aSyn rescue | TDP-43 yeast inh | PTHR1 ag | FUS yeast rescue | Abeta yeast res
COc1ccc(/C=C2\NC(=S)N(CC3CCCO3)C2=O)c(OC)c1C (stereo not given) | 2 | -1% | 13µM* | -45% | i | i
O=C(/C=C/c1cccc([N+](=O)[O-])c1)NCc1ccccc1 | -14 | -6% | -7% | -14% | i | i
Cc1cccc(N2CCN(C(=O)c3ccc4c(c3)c(C)c(C)n4C)CC2C)c1 (stereo not given) | 3 | 1% | 16µM* | i | u | i
C[C@@H]1CN([C@H](C)CO)C(=O)c2cc(NC(=O)Nc3ccc(C(F)(F)F)cc3)ccc2O[C@H]1CN(C)C(=O)Nc1ccc(F)cc1 | 1 | 1% | -16% | 9% | 28µM* | i
COc1ccc(N2CCN(C(=O)c3ccc(N(C)S(=O)(=O)c4ccc(C)cc4)cc3)CC2)cc1 | -5 | 2% | 13µM* | -34% | u | i
CC(C)NC(=O)CC1(C(=O)NCc2ccccc2)CCCC1 | -2 | x | x | x | x | x
O=C1/C(=C/c2ccco2)CCc2ccccc21 | 7 | 1% | -11% | -12% | x | i
CSc1nc(S(=O)(=O)c2ccc(C)cc2)c(Cl)s1 | -9 | 1% | 13µM* | -11% | i | i
Cc1cc(C(C)(C)C)cc(C)c1CS(=O)Cc1cccc(F)c1 (stereo not given) | 10 | x | x | x | x | x
Oc1cccc(Nc2nc(-c3ccccc3)nc3ccccc23)c1 | 0 | 12% | -7% | -10% | i | i
Cc1cccc(Cn2c(NCC3CCCO3)nc3c2c(=O)n(C)c(=O)n3C)c1 (stereo not given) | 5 | x | x | x | x | x
O=C(N/N=C/c1cc(Cl)ccc1O)c1ccc(Br)cc1 | -12 | 15% | -12% | i | u | i
NC(=S)N/N=C/C=C/c1ccccc1 | -7 | 5% | 10µM* | i | i | i
COc1cc(OC)cc(C(=O)NC(=S)NNC(=O)[C@H]2C[C@@H]2c2ccccc2)c1 | -18 | 19% | 23% | -11% | i | u
Cc1ccc(-c2nc(C)c(C(=O)NC3C=CS(=O)(=O)C3)s2)cc1 (stereo not given) | -8 | x | x | x | x | x
O=C(O)c1nnn(-c2ccc(Br)cc2)c1C(F)(F)F | -6 | x | x | x | x | x
COc1cc(/C=N/Nc2nc(Nc3ccccc3)nc(N3CCOCC3)n2)ccc1OC(=O)c1ccco1 | -2 | 14% | 20µM* | -13% | u | i
Cc1ccc(-c2nc3cnccn3c2Nc2ccc3c(c2)OCO3)cc1 | 5 | 5% | u | -7% | i | i
O=C(CCSc1ccc(Cl)cc1)Nc1nc2c(s1)CCC2 | 13 | x | x | x | x | x
Cn1ncc(SCc2ccccc2)c(Cl)c1=O | -7 | 11% | 20µM* | -31% | i | i
O=C(Nc1ccccc1O)c1csc(NC2CC2)n1 | 0 | x | x | x | x | x
CCC(=O)OCn1nnc2ccccc2c1=O | -4 | 0% | 14% | -13% | i | i
